Results as given in PubChem BioAssay AID624114 (Johns Hopkins Ion Channel Center, 2012).
Among all 4,000 compounds or so, about 15 (0.4%) were called active.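 Rule for the calls: active = calcium fluorescence ratio, averaged over duplicates, at least 3 SD of the buffer-well ratio, meaning a nonspecific response in receptor-free cells; inactive = the rest.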 A selection follows.

Experiment: nonspecific Ca2+ flux in HEK293 lacking MrgX1 – cell-based, Fluo-4 calcium flux, duplicate, counter-screen for MrgX1 allosteric activator project, primary screen (AID 624114)
Conditions: parental HEK293 calcium flux, Fluo-4 fluorescence ratio; at 10 µM

SMILES	outcome
Cc1ccnc(NC(=O)C(C)N2C(=O)c3ccccc3C2=O)c1 (stereo unspecified)	inactive
CCC(C)c1ccccc1N1CC(C(=O)N2CCN(S(=O)(=O)c3ccc(F)cc3)CC2)CC1=O (stereo unspecified)	inactive
Cc1ccc(Nc2nc(-c3ccc(O)cc3O)cs2)nc1	inactive
CCC(C)Sc1nc(C)nc2c1c(=O)n(C)c(=O)n2C (stereo unspecified)	inactive
Cc1ccnc(-n2sc3ccccc3c2=O)n1	inactive
CCOC(=O)C1=C(O)CSC1=Nc1cccc(Cl)c1	inactive
COCc1nnc(NC(=O)c2ccc3c(c2)OCO3)s1	inactive
CC1(C(=O)O)CCC(C(=O)Nc2ccc(Cl)c(Cl)c2)C1(C)C (stereo unspecified)	inactive
CC(C)CNc1ncnc2c1cnn2Cc1ccc(Cl)cc1	inactive
CCc1ccc(N(CC(=O)Nc2sc3c(c2C(=O)OC)CCCC3)S(C)(=O)=O)cc1	inactive
OCCn1c(-c2ccccc2)csc1=Nc1ccccc1	inactive
CCOc1ccc(NC(=O)CCNC(=O)c2ccc(Br)cc2)cc1	inactive
Cc1ccc(C(C(=O)NC2CCCCC2)N(C(=O)c2csnn2)C2CC2)o1 (stereo unspecified)	inactive
COc1ccc(-c2cc(C(F)(F)F)nc(S(C)(=O)=O)n2)cc1OC	inactive
O=C(C1CCN(S(=O)(=O)c2cnc[nH]2)CC1)N1CCN(Cc2ccc3c(c2)OCO3)CC1	inactive
O=C(Nc1cccc(Cl)c1)c1cncn1-c1ccc(F)cc1	inactive
Cc1nonc1C1CCCN1Cc1nc(-c2ccc(F)cc2F)oc1C (stereo unspecified)	inactive
Cc1ccc2c(C)c(C(=O)N(C)CCC3CCCCO3)oc2c1C (stereo unspecified)	inactive
O=C(CN1CCN(c2ccc(Cl)cc2)CC1)N1CCCC1	inactive

SMILES	outcome
COc1cc2c(cc1O)C(SC)=NC(C)(C)C2	inactive
FC(F)Oc1ccc(NC(=S)NCc2ccco2)cc1Cl	inactive
COc1ccc(Nc2nnc(C)c3ccccc23)cc1	inactive
Cc1c(C)c2c(OCC(=O)N[C@@H](C(=O)O)c3ccccc3)cc3c(c2oc1=O)CCC(C)(C)O3	inactive
CCSc1nsc(NC(=O)Nc2cccc(C(C)=O)c2)n1	inactive
Cc1c(C(=O)N2CCN(c3ccc(F)cc3)CC2)oc2c1C(=O)CCC2	inactive
O=C(c1cccc(S(=O)(=O)Nc2ccccc2Cl)c1)N1CCN(C(=O)c2ccco2)CC1	inactive
O=C(Cn1c(-c2cncs2)nc2ccccc21)NC1CCCC1	inactive
CC1(C)CC2CC(C)(CN2c2ncnc3ccc(Br)cc23)C1 (stereo unspecified)	inactive
CCOC(=O)c1c(NC(=O)CSc2cn(CC)c3ccccc23)sc2c1CCC2	inactive
O=C(O)CSC(NC(=O)c1cccnc1)(C(F)(F)F)C(F)(F)F	inactive
CCOC(=O)N1CCN(C(=O)COCc2cc(-c3ccc4c(c3)OCO4)on2)CC1	inactive
COc1ccc(C(=O)Nc2c(N)nc(SCC(=O)N3CCC(C)CC3)[nH]c2=O)cc1OC	inactive
CCOc1cc(-c2conc2N)cc(OCC)c1OCC	inactive
O=C1CCCN1CCCNC(=S)Nc1ccc(F)c(Cl)c1	inactive
COc1ccc(C(=O)NNC(=S)NC(=O)c2ccccc2)cc1	inactive
Nc1ccc(Oc2ccc(Cl)cc2)cc1	inactive
CN(CC(=O)Nc1ccccc1Cl)C(=O)COc1cccc2c1OC(C)(C)C2	inactive
CCOc1ccc2nc(/N=C/c3nc(-c4ccccc4)oc3O)sc2c1	inactive

SMILES	outcome
FC(F)(F)c1cc(-c2cccs2)nc(NCc2ccco2)n1	inactive
O=C(CSc1c2c(nc3ccc(Cl)cc13)CCCC2)NCc1ccco1	inactive
COc1ccc(Nc2nc(-c3cccnc3)nc3ccccc23)cn1	inactive
CN(C)CCn1c(=S)[nH]c2ccc(Cl)cc2c1=O	inactive
COC(=O)c1sccc1NS(=O)(=O)c1ccc(F)cc1F	inactive
COc1ccc2c(c1)OC(O)(C(F)(F)C(F)F)CC2=O (stereo unspecified)	inactive
CC(C)NC(=S)Nc1cccc2cnccc12	inactive
C=CCNC(=O)c1cc(-c2ccccc2O)on1	inactive
O=C(Nc1ccccc1N1CCCCC1)c1ccc2nccnc2c1	inactive
Cc1ccc2c(c1)c1ncnc(N3CCc4ccccc4C3)c1n2C	inactive
CCc1ccc2nc3sc(C(=O)Nc4nnc(CC)s4)c(N)c3cc2c1	inactive
COc1ccc(C(=O)NC(=S)NNC(=O)c2c(-c3ccccc3)noc2C)cc1	inactive
COc1ccccc1N(CC(=O)N1CCCCC1)S(=O)(=O)c1ccccc1	inactive
CC(C)OCCCNc1ncnc2c1[nH]c1ccc(F)cc12	inactive
COc1cc(CCC(=O)Nc2ccncc2Cl)cc(OC)c1OC	inactive
CCCc1[nH]nc2c1C(c1ccc(Br)s1)C(C#N)=C(N)O2 (stereo unspecified)	inactive
O=C(Cc1ccccn1)c1ccc(O)cc1O	inactive
Cc1cccn2c(=O)c(/C=C3\SC(=S)N(CC(C)C)C3=O)c(NCCCOC(C)C)nc12	inactive
